TGFb inhibitor = inhibitors of TGF-b signaling; HepG2 CAGA-GFP TGF-b/SMAD3 reporter, GFP fluorescence, 18 h; TGF-beta stimulated, 500 pg/mL final; Potency, µM (titrated, usually from 46.1 µM), inactives show at the top dose activity, negative = inhibition, hits mostly inhibitors; actives 1.2% (n = 410,000); AID 588855; note: potency is the fitted concentration of half-maximal effect; % is set by controls: 0 for no effect and ±100 for the full control effect; nearly all actives have a fitted effect of over 65% in size
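First, reporter cells (HEPG2 CAGA-GFP) rested 2 h at 37 degrees C. Next, compounds were pinned in and TGF-beta added to 500 pg/mL final. After 18 h, GFP was imaged per cell and summed per well.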
HepG2 tox = counter-screen for TGF-b inhibitors: cytotoxicity in HepG2 cells. HepG2 CAGA-GFP viability, ATP luminescence, 18 h. Potency, µM (top dose mostly 46.1 µM), inactives show at the highest dose activity change, negative = cytotoxicity, usual class: cytotoxic. actives 0.76% (n = 410,000); note: potency is the fitted concentration of half-maximal effect
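CellTiter-Glo luminescence gave cytotoxicity after 18 hours at 37 degrees C. The cells were HepG2 CAGA-GFP in 1% FBS DMEM, stimulated with 500 pg/mL TGF-beta after compound addition. %Activity was normalised to no-cell wells (complete cell-killing) and DMSO (no toxicity), and curves were fitted and classified.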
IL-1B inflam inh = inhibitors of inflammasome signaling (IL-1 beta secretion); THP-1 LPS/ATP IL-1B secretion, AlphaLISA, 16 h; hits give low values; activity change, % at 57.5 µM; actives 4.7% (n = 360,000); AID 743279; in the data active = activity change below about -50%; inconclusive = mostly about -30% to -49%; note: % is set by controls: 0 for no effect and ±100 for the full control effect
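THP-1 cells pretreated 1 hr with compounds (up to 57.5 uM final), then stimulated with LPS (250 ng/mL final) plus ATP (1.25 mM final); secreted IL-1B measured by AlphaLISA after 16 hr, decreased signal indicating inhibition.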
DT40 TDP1 CPT = DT40-hTDP1 cell growth loss with CPT. chicken DT40 Tdp1-/-;hTDP1 cells + 20 nM CPT, ATP luminescence, 48 h. Potency, µM (doses to about 46.2 µM), without a hit: at the top dose activity change, negative = growth inhibition, usual class: inhibitors. actives 12% (n = 420,000); note: potency is the fitted concentration of half-maximal effect; % is set by controls: 0 for no effect and ±100 for the full control effect; nearly all actives have a fitted effect of over 55% in size
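Chicken DT40 Tdp1-/- cells complemented with human TDP1, 400 cells/well, exposed to compounds plus 20 nM camptothecin for at least 48 h at 37 C; viability read as ATP content by CellTiter-Glo luminescence.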
S-ASM inh = inhibitors of human secretory acid sphingomyelinase. P17405. placental ASM, HMU-PC fluorogenic substrate, 60 min. Potency, µM (doses to about 57.5 µM), for inactives: at the highest dose activity change, negative = inhibition, usual class: inhibitors. actives 0.006% (n = 340,000). AID 504937; note: potency is the fitted concentration of half-maximal effect
Target sequence (P17405 47-631 limits assumed): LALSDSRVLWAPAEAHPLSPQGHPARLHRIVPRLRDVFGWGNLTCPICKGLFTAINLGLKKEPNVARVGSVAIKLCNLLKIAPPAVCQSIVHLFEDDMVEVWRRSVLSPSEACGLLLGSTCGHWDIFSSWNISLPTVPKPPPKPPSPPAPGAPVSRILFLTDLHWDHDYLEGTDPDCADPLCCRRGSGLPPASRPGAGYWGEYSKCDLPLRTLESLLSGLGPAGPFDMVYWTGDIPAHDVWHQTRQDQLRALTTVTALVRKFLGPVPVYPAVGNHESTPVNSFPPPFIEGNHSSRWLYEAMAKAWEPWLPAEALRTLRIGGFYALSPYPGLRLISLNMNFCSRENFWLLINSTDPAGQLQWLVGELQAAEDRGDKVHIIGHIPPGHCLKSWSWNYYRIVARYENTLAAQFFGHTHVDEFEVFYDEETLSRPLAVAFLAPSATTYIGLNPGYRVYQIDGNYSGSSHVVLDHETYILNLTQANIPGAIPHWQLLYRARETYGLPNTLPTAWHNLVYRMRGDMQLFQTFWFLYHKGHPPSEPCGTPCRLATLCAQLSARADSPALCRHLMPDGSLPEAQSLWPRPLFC
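Steps: dispense placental human ASM, pin compound, wait 10 min at room temperature, add HMU-PC0 substrate at 9 uM final, incubate 60 min at 37 °C, add stop solution raising pH to 10, read fluorescence.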
TDP1 cell noCPT = qHTS for Inhibitors of human tyrosyl-DNA phosphodiesterase 1 (TDP1): qHTS in cells in absence of CPT. DT40 Tdp1-/- hTDP1 cells, no CPT, ATP luminescence, 48 h. Potency, µM (doses to about 46.2 µM), without a hit: at the highest dose activity change, negative = growth inhibition, usual class: inhibitors. actives 15% (n = 420,000). AID 686978, 2013; note: potency is the fitted concentration of half-maximal effect; % is set by controls: 0 for no effect and ±100 for the full control effect; nearly all actives have a fitted effect of over 55% in size
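No-CPT arm: Tdp1-/-;hTDP1 DT40 cells (400/well) plus compounds, incubated ≥48 hr at 37 °C. Readout CellTiter-Glo luminescence.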
Starred values were filed as active, the others as inactive; ? = inconclusive; / = no result shown; ! = not confirmed by another sample. Only some compounds are listed: those with a hit (about 19% of all), similar ones and a draw of the others. Unless noted, calls come from the whole dose curve; as a rule, active = well fitted curve in the direction sought with a large enough effect; inconclusive = small, poorly fitted or top-dose-only effect, or another doubt; inactive = no such curve, though single readings can be large; an effect the other way counts as inactive or inconclusive.

SMILES | TGFb inhibitor | HepG2 tox | IL-1B inflam inh | DT40 TDP1 CPT | S-ASM inh | TDP1 cell noCPT
O=C(c1cc(-c2cccnc2)nc2ccccc12)N1CCN(S(=O)(=O)c2cccs2)CC1 | -2% | -6% | 5 | ? | 2% | 23µM*
Cc1ccc(COC(=O)c2[nH]c3c(c2C)C(=O)CC(c2ccc(N(C)C)cc2)C3)cc1 (stereo unspecified) | -4% | -9% | / | -37% | / | -31%
COc1cc(/C=N/NC(=O)c2cccnc2)ccc1OS(=O)(=O)c1ccc(F)cc1 | -4% | -5% | 27 | ? | -2% | 21µM*
Cc1cc(Nc2ccc(Br)cc2)n2nc(-c3ccccc3C)nc2n1 | ? | -10% | / | ? | / | ?
O=C(c1csnn1)N1CCC2(CCN(Cc3cc(C(F)(F)F)cc(C(F)(F)F)c3)CC2)CC1 | / | / | / | ? | / | 23µM*
COc1cc(/C(C)=N/N2CCOCC2)cc(OC)c1OC | -20% | -13% | -12 | 2% | 1% | 0%
Cc1cccc(C(=O)NC(=S)Nc2ccc(S(=O)(=O)N(C)c3ccccc3)cc2)c1 | 3% | -20% | 24 | ? | -3% | 13µM*
CCCCC[C@@H](C)N1C[C@@H](COCc2ccccc2)Oc2cc(N3CC[C@H](N(C)C)C3)ccc2S1(=O)=O | / | / | -73* | ? | / | 18µM*
Cc1ccc(S(=O)(=O)NNC(=O)c2cnn(-c3ccccc3)c2-n2cccc2)cc1 | 0% | -12% | -3 | 1.6µM* | 0% | 1.5µM*
C[C@H](NC(=O)C1CC(=O)N(c2ccc(F)cc2)C1)C(=O)N1CCCCC1 (stereo partly specified) | 2% | -2% | 14 | -16% | 1% | ?
Cc1ccc(S(=O)(=O)Nc2ccsc2C#N)cc1 | 0% | 0% | -6 | -5% | -1% | 12%
CC1=C(c2ccc(F)cc2)S(=O)(=O)NC1=NCc1ccccc1F | -27% | -14% | / | ? | / | ?
COc1ccc(Br)cc1CNC(=O)Cn1nc(C)n2c(cc3cc(F)ccc32)c1=O | -1% | 0% | / | ? | / | ?
CCOc1ccc(NC(=O)Nc2cc(C(C)C)c(O)cc2C)cc1 | -2% | 5% | -3 | ? | -1% | ?
Cc1ccc(C)c2c(C)ccnc12 | -1% | 8% | / | -15% | / | -4%
COc1cc(CN(C2CC2)S(=O)(=O)c2ccccc2Br)cc(OC)c1 | ? | -26% | 4 | ? | -10% | 13µM*
CC(C)(C)c1ccc(CSc2nnc(-c3ccccn3)n2Cc2ccco2)cc1 | ? | -27% | -94* | ? | -1% | ?
Cc1cc(C)c2sc(N(CCCN(C)C)C(=O)c3ccc(S(=O)(=O)N(C)Cc4ccccc4)cc3)nc2c1 | ? | -114% | -110* | ? | / | ?
O=C(Nc1ccccc1)Nc1ccc2snnc2c1 | ? | -20% | -19 | ? | -10% | 18µM*
CC(C)(C)[C@H]1COC(=O)[C@@H](Cc2ccc(F)cc2)C/C=C\C[C@@H](CC(=O)N[C@H](CO)Cc2ccccc2)C(=O)N1 | ? | -14% | -11 | ? | -3% | ?
CC1c2cc3c(cc2CCN1CC(=O)Nc1ccccc1)OCCCO3 (stereo unspecified) | -12% | -35% | 6 | 15µM* | -4% | 23µM*
CCN1C(=O)/C(=C/c2nc3ccccc3c(=O)[nH]2)c2ccccc21 | -20% | 0% | 23 | ? | -22% | ?
COc1cccc(C(=O)Nc2ccc3c(c2)CCCN3C(=O)c2cccs2)c1OC | 2% | -34% | ? | 16µM* | -5% | 13µM*
COc1cc(/C=C2/SC(=O)NC2=O)ccc1OC(=O)c1ccco1 | 7% | -4% | -22 | 16µM* | -4% | 16µM*
CC(=O)Nc1cccc(C(=O)/C=C/c2ccc(C)cc2)c1 | ? | 13µM* | -102* | 9.2µM* | -2% | 10µM*
SMILES | TGFb inhibitor | HepG2 tox | IL-1B inflam inh | DT40 TDP1 CPT | S-ASM inh | TDP1 cell noCPT
O=C1CNC(=S)N1CCc1ccc(O)c(O)c1 | 10% | -12% | 36 | ? | 1% | ?
Cc1ccc(C)c(N2CCN(C(=O)CN3C(=S)NC(C)(C)CC3C)CC2)c1 (stereo unspecified) | ? | -20% | -3 | 23µM* | -2% | 23µM*
CC(C)CCOc1ccc(Oc2nc(N(C)C)nc(N(C)C)n2)nn1 | -10% | -15% | / | 18µM* | / | ?
Cc1cccc(NC(=O)CC2Nc3cccc4cccc(c34)NC2=O)c1 (stereo unspecified) | ? | -43% | 10 | 16µM* | -7% | ?
Cc1ccccc1NC(=O)CSc1ccc(-c2cccs2)nn1 | 0% | -14% | / | ? | / | 23µM*
COc1ccc(Cn2c(CNC(=O)c3ccc(N(C)C)cc3)nc3cccnc32)cc1 | 3% | -13% | / | -2% | / | -14%
COc1ccc(C)cc1NC(=O)C1CCN(S(=O)(=O)c2cc(Br)cc3c2N(C(C)=O)CC3)CC1 | -17% | -31% | / | 0% | / | -10%
O=C(NNC(=O)c1ccccc1Br)c1ccncc1 | 9% | 11% | 0 | -12% | 1% | 24%
CCC(C)[C@H](NC(=O)[C@@H]1Cc2c([nH]c3ccccc23)C2c3ccccc3C(=O)N21)C(=O)NCC1CCCO1 (stereo partly specified) | ? | -3% | -20 | ? | 4% | 16µM*
CCOc1ccccc1C(=O)NC(C(=O)OCn1nnc2ccccc2c1=O)C(C)C (stereo unspecified) | 13% | 0% | 10 | ? | / | 26µM*

Screening results deposited in PubChem BioAssay by National Center for Advancing Translational Sciences (NCATS).
